Hits are enriched below; roughly 3.7% of the tested compounds scored in any of these assays.
Nrf2 ARE act – activates Nrf2 signaling. 410,000 compounds, 0.31% hits. AREc32 ARE-luciferase reporter (MCF7-derived line), luminescence, 24 h. Potency, µM (top dose mostly 46.1 µM), usual class: activators. AID 624171; further: nearly all actives have a fitted effect of over 65% in size
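Luminescent ARE reporter assay in AREc32_Fluc cells: overnight plating at 37 deg C, 24 hr compound incubation, Steady-Glo added, 30 min RT before reading.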
ELG1 DNA repair – ELG1-dependent DNA repair inhibition; HEK293T ELG1-luciferase reporter, luminescence, 16 h; DNA damage induced by 5-fluorouridine; Potency, µM (series often up to 46.1 µM), actives largely listed as inhibitors; 330,000 compounds, 2.3% hits; AID 504467; further: nearly all actives have a fitted effect of over 55% in size
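Quantitative HTS, concentration-response format. 2,000 cells/well co-treated with 5-fluorouridine and compound, 16 hr in 5% CO2 at 37 °C; ONE-Glo luminescence read after 30 min.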
A549 viability – kills or reduces viability of A549 cells in Nrf2 counter-screen; A549 ARE-Fluc cells, CellTiter-Fluor viability, 18-24 h; Potency, µM (doses to about 46 µM), usual class: inhibitors; 390,000 compounds, 0.16% hits; AID 504648
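Cytotoxicity counterscreen: CellTiter-Fluor fluorescence was measured in A549 ARE_Fluc cells after 18-24 h of compound exposure in a concentration series. The subsequent BugLite luminescent read reports ARE-luciferase activity.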
Nrf2 block – inhibitors of Nrf2 signaling | Potency, µM (top dose mostly 46 µM), usual class: inhibitors | 360,000 compounds, 2.1% hits | A549 ARE-Fluc reporter, luciferase luminescence, 18-24 h; further: nearly all actives have a fitted effect of over 60% in size
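Nrf2 function is reported as luminescence of an ARE-controlled luciferase in A549 cells. Compounds were tested at several concentrations, and a CellTiter-Fluor read on the same wells flagged cytotoxicity.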
Of the large screens only hits and unclear results are named; the others gave an inactive call. The call rests on the fitted dose curve; in most records, active means well fitted curve in the direction sought with a large enough effect; inconclusive means small, poorly fitted or top-dose-only effect, or another doubt; inactive means no such curve, though single readings can be large; an effect the other way counts as inactive or inconclusive.

CCNC(=O)COC(=O)C1C(C(=O)OCC)=C(C)NC(C)=C1C(=O)OCC	none
COc1ccc2cc3c(N)nn(C(=O)C4CCC(C(C)(C)C)CC4)c3nc2c1 (stereo not given)	ELG1 DNA repair 1.84µM, A549 viability inconclusive, Nrf2 block inconclusive
Cc1cccc2c(C(=O)N3CCN(c4ccccc4)CC3)cc(-c3ccncc3)nc12	none
Cc1ccc(OCc2nnc(SCc3nc4ccccc4[nH]3)n2Cc2ccco2)cc1	ELG1 DNA repair 9.2µM (no result: Nrf2 block)
COc1ccc(C(=O)Nc2ccc(-c3nc4ccccc4s3)c(Cl)c2)cc1Cl	none (no result: ELG1 DNA repair)
O=C1OCCC1Sc1nnc(-c2ccc(Cl)cc2Cl)o1 (stereo not given)	Nrf2 block 9.2µM
COc1ccc2oc(=O)c(C(=O)NCc3ccccc3)cc2c1	none
Cc1ccc(Oc2nc3c(c(=O)n(Cc4ccccc4F)c(=O)n3C)n2C)cc1	ELG1 DNA repair 18.4µM
COc1ccc(NC(=O)C2CC2)cc1S(=O)(=O)N1CCOCC1	none
CC(=O)OCC(=O)[C@@]12OC(C)(C)O[C@@H]1C[C@H]1[C@@H]3C[C@H](F)C4=CC(=O)C=C[C@]4(C)[C@@]3(F)[C@@H](O)C[C@@]12C	Nrf2 block inconclusive
CCOc1ccc(CCNC(=O)c2ccc3c(=O)n4c(nc3c2)CCCCC4)cc1	ELG1 DNA repair 16.4µM
COc1ccc(-c2ccc3oc(-c4ccc(OC)cc4)c(C#CCO)c3c2)cc1	Nrf2 block 8.2µM (no result: ELG1 DNA repair)
CCCCOCCCNC(=S)Nc1ccc(S(=O)(=O)N2CCOCC2)cc1	ELG1 DNA repair inconclusive
Cc1nc(NCc2ccccn2)c2ccccc2n1	ELG1 DNA repair inconclusive, Nrf2 block 6.5µM
COc1ccc(NC(=O)c2n[nH]c(=O)c3ccccc23)cc1S(=O)(=O)N1CCCCC1	ELG1 DNA repair 23.1µM, Nrf2 block inconclusive
O=[N+]([O-])c1cccc(-c2noc(-c3ccco3)n2)c1	Nrf2 ARE act 7.1µM, ELG1 DNA repair inconclusive, Nrf2 block inconclusive
O=C1c2ccc3c4c(ccc(c24)C(=O)N1CCCCO)C(=O)N(CCCCO)C3=O	ELG1 DNA repair 2.1µM, A549 viability 18µM, Nrf2 block inconclusive
CCCCCn1nc(C(=O)OCC(=O)c2c(N)n(C)c(=O)n(C)c2=O)c2ccccc2c1=O	ELG1 DNA repair inconclusive
CCOC(=O)C1=C(COC(=O)COc2ccc(C(=O)CC)cc2)NC(=O)NC1C (stereo not given)	Nrf2 block inconclusive
COc1cc(/C=N/NC(=O)c2ccoc2C)cc(OC)c1OC	none (no result: ELG1 DNA repair, Nrf2 block)
O=C(O)CSCC(=O)Nc1ccc(C2CCCCC2)cc1	Nrf2 block 5.2µM (no result: ELG1 DNA repair)
O=C(NCc1cccnc1)c1ccc2sc([C@@H]3O[C@H](CO)[C@H](O)[C@H](O)[C@H]3O)nc2c1	none (no result: ELG1 DNA repair, A549 viability, Nrf2 block)
COc1ccc2cc3c(N)nn(C(=O)c4cccc([N+](=O)[O-])c4)c3nc2c1	ELG1 DNA repair 2.31µM
Cn1c(=O)c2c(SCC(=O)N3CCOCC3)nc(-c3ccccc3F)nc2n(C)c1=O	none
CCOc1cc(CNC(=O)c2cc(-c3ccccc3)n[nH]2)cc(OCC)c1OCC	Nrf2 block inconclusive (no result: ELG1 DNA repair)
O=C(O)Cn1nnc(-c2ccccc2)c1COc1ccccc1	none (no result: ELG1 DNA repair, A549 viability, Nrf2 block)
Cc1ccccc1Nc1ncnc2c1c(-c1ccccc1)cn2-c1ccc(F)cc1	none (no result: ELG1 DNA repair, Nrf2 block)
Cc1cc(NC(=O)CN2C(=O)c3cccnc3Sc3ccccc32)ccc1Br	Nrf2 block inconclusive (no result: ELG1 DNA repair)
COc1ccc(N(CC(=O)Nc2nc3ccc(C)cc3s2)S(=O)(=O)c2c(C)nn(C)c2C)cc1	ELG1 DNA repair 18µM
CN(CC(=O)Nc1ccc(Cl)cc1)c1ccc(S(=O)(=O)N2CCCCC2)cc1[N+](=O)[O-]	ELG1 DNA repair 18µM, Nrf2 block inconclusive
Cc1cc(C)cc(NC(=O)CSc2nnc(-c3cc4occc4n3C)n2-c2ccccc2C)c1	none (no result: ELG1 DNA repair)
CCC1(OC(=O)CN(C)C)C(=O)OCc2c1cc1n(c2=O)Cc2cc3c(N)cccc3nc2-1 (stereo not given)	A549 viability inconclusive, Nrf2 block 0.651µM (no result: ELG1 DNA repair)
CC1=CC(C)(C)N(C(=O)CSc2nnc(C)s2)c2ccc(C)cc21	Nrf2 block inconclusive
Cc1ccc(NC(=O)Cn2c(=O)n(CC(=O)NCCc3ccccc3)c(=O)c3ccccc32)cc1	none (no result: ELG1 DNA repair)
FC1(F)Oc2ccc(-c3ccc4ncnc(NCc5cccs5)c4c3)cc2O1	Nrf2 block 13µM (no result: Nrf2 ARE act, ELG1 DNA repair)
CCCCc1ccc(NC(=O)CSC2=NN3CCCC(=O)N=C3S2)cc1	none
Cc1cc(C)n2nc(-c3ccccc3)cc2n1	Nrf2 ARE act 8.91µM, ELG1 DNA repair inconclusive, Nrf2 block inconclusive
CCOc1ccc(-c2nnc3ccc(SCC(=O)Nc4nc5ccccc5s4)nn23)cc1	ELG1 DNA repair 7.3µM
CN(C(=O)CSc1nnnn1-c1ccc(O)cc1)C1CCCCC1	none
COc1cccc(-c2ccc3ncnc(NCc4ccc5c(c4)OCO5)c3c2)c1	ELG1 DNA repair 8.2µM, Nrf2 block 16.4µM
Oc1ccccc1Oc1c(F)c(F)nc(N2CCCC2)c1F	none
COc1ccc(NC(=O)[C@@H]2CCCN2S(=O)(=O)c2ccccc2F)cc1S(=O)(=O)N1CCCCC1	ELG1 DNA repair 14.6µM, Nrf2 block inconclusive
Cc1ccc2nc(-c3ccc(NC(=O)COC(=O)c4ccco4)cc3)sc2c1	ELG1 DNA repair inconclusive, Nrf2 block 6.51µM
Cc1ccc2cc3c(NC(=O)c4ccco4)nn(C)c3nc2c1	Nrf2 ARE act 3.2µM, Nrf2 block inconclusive
COc1cc(/C=N/NC(=O)CCn2c3ccccc3c3ccccc32)cc(OC)c1OC	ELG1 DNA repair 18.4µM
CC1CCC(NC(=O)C(NS(=O)(=O)c2ccc(Br)cc2)C(C)C)CC1 (stereo not given)	none (no result: ELG1 DNA repair, A549 viability, Nrf2 block)
NS(=O)(=O)c1ccc(NC(=S)NC(=O)/C=C/c2cccs2)cc1	none
Cc1cc(C)n(-c2ccc(C(=O)OCC(=O)Nc3cc(Cl)ccc3[N+](=O)[O-])cc2)n1	Nrf2 block inconclusive
COc1cc(C2CC(=O)Nc3c2c(=O)n(C)c2ncnn32)cc(OC)c1OC (stereo not given)	none (no result: ELG1 DNA repair)
COc1ccc(-c2ccc3ncnc(NCc4cccs4)c3c2)cc1	none (no result: Nrf2 ARE act, ELG1 DNA repair)
Cc1cccc2c(C(=O)N3CCN(c4ccccn4)CC3)cc(-c3cccc(Br)c3)nc12	ELG1 DNA repair 15µM, Nrf2 block inconclusive
O=C(CSc1nc2ccccc2c(=O)[nH]1)Nc1ccc([N+](=O)[O-])cc1	ELG1 DNA repair 18.3µM, Nrf2 block 16.4µM
O=C(NCc1ccccc1)c1c(Cl)nc(Cl)c(Cl)c1Cl	Nrf2 ARE act 10µM, ELG1 DNA repair inconclusive
CCC1=NN2C(=N)/C(=C\c3cccn3-c3ccc(C)c(C)c3)C(=O)N=C2S1	ELG1 DNA repair 18µM
CC(=O)NC(c1ccccc1)c1nc(-c2ccccc2)cs1 (stereo not given)	none (no result: ELG1 DNA repair, A549 viability, Nrf2 block)
O=C(c1ccccc1)N1CCN(c2ncnc3sc4c(c23)CCC4)CC1	ELG1 DNA repair 9.2µM, Nrf2 block 16µM
